The panel holds about 83,000 compounds, 20% with a hit somewhere; the sample as a whole holds those more often.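 The endpoint reported here, percent growth, reads 100 for growth as untreated, 0 for no net growth and -100 for all cells dead.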 Active and inactive are the calls of the source. Rule for the calls: active = growth percent below 10; inactive = the rest.
Assays:
Experiment in all cases: NCI-60 one-dose screen, 48 h (100 = growth as untreated, 0 = no growth, -100 = all killed)
Conditions in all cases: 10 µM unless noted
NCI-H23 lung = system: NCI-H23 lung
NCI-H226 lung = system: NCI-H226 lung
NCI-H322M lung = system: NCI-H322M lung
HOP-62 NSCLC = system: HOP-62 NSCLC
NCI-H460 lung = system: NCI-H460 lung
HOP-92 NSCLC = system: HOP-92 NSCLC
NCI-H522 lung = system: NCI-H522 lung
A549/ATCC NSCLC = system: A549/ATCC NSCLC
786-0 renal = system: 786-0 renal
COLO 205 colon = system: COLO 205 colon
DU-145 prostate = system: DU-145 prostate
K-562 leukemia = system: K-562 leukemia
MALME-3M melanoma = system: MALME-3M melanoma
MDA-MB-231 breast = system: MDA-MB-231 breast
RXF 393 renal = system: RXF 393 renal
SF-268 CNS = system: SF-268 CNS
SF-295 CNS = system: SF-295 CNS
UACC-257 melanoma = system: UACC-257 melanoma
M14 melanoma = system: M14 melanoma

Measured: growth

COc1ccc(-c2c(C)noc2-c2ccc(O)cc2O)cc1
inactive: NCI-H23 lung 81.4% | NCI-H226 lung 101% | NCI-H322M lung 94% | HOP-62 NSCLC 118% | NCI-H460 lung 54.3% | HOP-92 NSCLC 104% | NCI-H522 lung 69.5% | A549/ATCC NSCLC 75.3% | 786-0 renal 97.9% | COLO 205 colon 121% | DU-145 prostate 64.4% | K-562 leukemia 39.6% | MALME-3M melanoma 103% | MDA-MB-231 breast 108% | RXF 393 renal 90.7% | SF-268 CNS 82% | SF-295 CNS 97.6% | UACC-257 melanoma 111% | M14 melanoma 103%

CC/C=C\C[C@H](O)C/C=C1/C(=O)C=C[C@@H]1C/C=C\CCCC(=O)OC(C)C
inactive: DU-145 prostate 11.5% | SF-268 CNS 12.9%
active: NCI-H23 lung -40.1% | NCI-H226 lung -39% | NCI-H322M lung -1.62% | HOP-62 NSCLC -44.2% | NCI-H460 lung 0.788% | HOP-92 NSCLC -0.165% | NCI-H522 lung -54.2% | A549/ATCC NSCLC -39.2% | 786-0 renal -50.8% | COLO 205 colon -73.8% | K-562 leukemia -7.12% | MALME-3M melanoma -56.2% | MDA-MB-231 breast 7.13% | RXF 393 renal -82.7% | SF-295 CNS -24.7% | UACC-257 melanoma -51% | M14 melanoma -31.3%

N#Cc1c2c(nc3n[nH]c(N)c13)CCCC2
inactive: NCI-H23 lung 99.6% | NCI-H226 lung 110% | NCI-H322M lung 128% | HOP-62 NSCLC 100% | NCI-H460 lung 108% | HOP-92 NSCLC 79% | NCI-H522 lung 104% | A549/ATCC NSCLC 108% | 786-0 renal 106% | COLO 205 colon 148% | DU-145 prostate 121% | K-562 leukemia 97.7% | MALME-3M melanoma 115% | MDA-MB-231 breast 106% | RXF 393 renal 92.9% | SF-268 CNS 101% | SF-295 CNS 101% | UACC-257 melanoma 101% | M14 melanoma 104%

CC/C(=C(\c1ccc(O)cc1)c1ccc(OCCN(C)CCN(C)C(=O)CCCCC(=O)c2c(C)[nH]c(/C=C3\N=C(c4ccc[nH]4)C=C3OC)c2C)cc1)c1ccccc1
inactive: NCI-H23 lung 94.1% | NCI-H226 lung 90.5% | NCI-H322M lung 88.7% | HOP-62 NSCLC 81% | NCI-H460 lung 76.8% | HOP-92 NSCLC 63.4% | NCI-H522 lung 84.3% | A549/ATCC NSCLC 88.5% | 786-0 renal 103% | COLO 205 colon 91.3% | DU-145 prostate 65.8% | K-562 leukemia 42.9% | MALME-3M melanoma 116% | MDA-MB-231 breast 35.1% | RXF 393 renal 83% | SF-268 CNS 75.9% | SF-295 CNS 89.2% | UACC-257 melanoma 99.8% | M14 melanoma 39.7%

C=C1CCC2C3(C)COC(c4ccc(OC)cc4Br)OC3CCC2(C)C1/C=C/C1=CCOC1=O (configuration not stated)
inactive: NCI-H23 lung 52.7% | NCI-H226 lung 63.1% | NCI-H322M lung 97.6% | HOP-62 NSCLC 97.3% | NCI-H460 lung 65% | HOP-92 NSCLC 84.8% | NCI-H522 lung 63.8% | A549/ATCC NSCLC 58.2% | 786-0 renal 77.6% | COLO 205 colon 118% | DU-145 prostate 86.6% | K-562 leukemia 31.1% | MALME-3M melanoma 93.9% | MDA-MB-231 breast 78.7% | RXF 393 renal 90% | SF-268 CNS 89% | SF-295 CNS 60.6% | UACC-257 melanoma 58.3% | M14 melanoma 87.3%

CCOC(=O)c1c2c(n3ccc(NC(=O)CCN4CCOCC4)cc13)C(=O)c1ncccc1C2=O
inactive: NCI-H23 lung 16.7% | NCI-H226 lung 78.5% | NCI-H322M lung 14.3% | HOP-62 NSCLC 39.9% | NCI-H460 lung 11.1% | HOP-92 NSCLC 45.1% | A549/ATCC NSCLC 40.4% | 786-0 renal 51.8% | COLO 205 colon 37.9% | DU-145 prostate 45.8% | K-562 leukemia 19.8% | MALME-3M melanoma 42.6% | MDA-MB-231 breast 26% | RXF 393 renal 63% | SF-268 CNS 39% | SF-295 CNS 49.3% | UACC-257 melanoma 32% | M14 melanoma 24.6%
active: NCI-H522 lung -20.5%

O=C1CC(c2nc3ccccc3s2)CN1C1CCCCC1 (configuration not stated)
inactive: NCI-H23 lung 90.4% | NCI-H226 lung 94.6% | NCI-H322M lung 91.2% | HOP-62 NSCLC 93.2% | NCI-H460 lung 105% | HOP-92 NSCLC 84.9% | NCI-H522 lung 92.7% | A549/ATCC NSCLC 98.9% | 786-0 renal 109% | COLO 205 colon 101% | DU-145 prostate 104% | K-562 leukemia 96.7% | MALME-3M melanoma 90.8% | MDA-MB-231 breast 86.8% | RXF 393 renal 107% | SF-268 CNS 99.1% | SF-295 CNS 92.9% | UACC-257 melanoma 98.6% | M14 melanoma 99.1%

N=c1c2ccccc2nc2n1CCCCC2
inactive: NCI-H23 lung 102% | NCI-H226 lung 102% | NCI-H322M lung 112% | HOP-62 NSCLC 105% | NCI-H460 lung 113% | HOP-92 NSCLC 133% | NCI-H522 lung 116% | A549/ATCC NSCLC 101% | 786-0 renal 119% | COLO 205 colon 104% | DU-145 prostate 118% | K-562 leukemia 121% | MALME-3M melanoma 107% | MDA-MB-231 breast 110% | RXF 393 renal 110% | SF-268 CNS 106% | SF-295 CNS 109% | UACC-257 melanoma 110% | M14 melanoma 108%
